Assay results reported in PubChem BioAssay AID1159580 (chemical genetic matrix, 2015).
Several values for one entry are separate records, joined by “and”; a condition that tells them apart may be missing. Equal entries are not always repeated. The whole screen tested about 5,500 compounds, of which about 2,000 (36%) were called active. Inconclusive results (about 18%) are left out. Rule as the data show it: active = normalized growth mostly below about 0.91 (no sharp cut-off); inconclusive = no clear call, values can overlap the other calls; inactive = mostly above about 0.92. Some of the results follow.

Experiment: chemical genetic growth profiling, strain panel (AID 1159580);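 also: tested at 20 µM; growth read once vehicle control cultures reached saturation at 30 °C; 1 = growth at the plate median or of vehicle wells; lower values mean less growth of the strain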
Settings: S. cerevisiae deletion strains, growth OD

Measured: normalized growth

CN1CCN(C2=Nc3ccccc3Oc3ccc(Cl)cc32)CC1
inactive: locus YAL013W, strain DEP1, active compounds read low 0.995 and 0.98 | locus YAL021C, strain ccr4, active compounds read low 0.981 | locus YAL026C, strain drs2, active compounds read low 0.984 | locus YAL030W, strain snc1, active compounds read low 1 | locus YAL040C, strain CLN3, active compounds read low 0.979 | locus YBL061C, strain skt5, active compounds read low 0.982 | locus YBR009C, strain hhf1, active compounds read low 1.01 | locus YBR021W, strain FUR4, active compounds read low 1.01 | locus YBR023C, strain chs3, active compounds read low 1 | locus YBR171W, strain sec66, active compounds read low 0.964 | locus YBR229C, strain ROT2, active compounds read low 0.953 | locus YBR231C, strain swc5, active compounds read low 0.988 | locus YBR279W, strain paf1, active compounds read low 0.987 | locus YCL011C, strain gbp2, active compounds read low 0.978 | locus YCL016C, strain dcc1, active compounds read low 1 | locus YCL029C, strain bik1, active compounds read low 0.994 | locus YCL061C, strain MRC1 (second series), active compounds read low 0.992 | locus YCL061C, strain MRC1, active compounds read low 0.989 | locus YCL069W, strain vba3, active compounds read low 0.999 | locus YCR088W, strain abp1, active compounds read low 0.993 | locus YDL005C, strain med2, active compounds read low 0.972 | locus YDL035C, strain GPR1, active compounds read low 0.988 | locus YDL040C, strain nat1, active compounds read low 0.97 | locus YDL074C, strain BRE1, active compounds read low 0.997 | locus YDL101C, strain DUN1, active compounds read low 0.989 | locus YDL134C, strain PPH21, active compounds read low 0.979 | locus YDL185W, strain tfp1, active compounds read low 0.992 | locus YDL192W, strain arf1, active compounds read low 0.991 | locus YDR001C, strain nth1, active compounds read low 0.967 | locus YDR069C, strain doa4, active compounds read low 0.969 | locus YDR101C, strain arx1, active compounds read low 0.994 | locus YDR137W, strain rgp1, active compounds read low 1.01 | locus YDR150W, strain NUM1, active compounds read low 0.991 and 1.02 | locus YDR159W, strain sac3, active compounds read low 0.972 | locus YDR162C, strain NBP2, active compounds read low 1.01 | locus YDR195W, strain ref2 0.948 | locus YDR297W, strain sur2, active compounds read low 0.99 | locus YDR318W, strain mcm21, active compounds read low 0.977 | locus YDR334W, strain swr1, active compounds read low 0.947 | locus YDR335W, strain msn5, active compounds read low 0.982 | locus YDR363W, strain ESC2, active compounds read low 0.928 | locus YDR388W, active compounds read low 0.994 | locus YDR392W, strain spt3, active compounds read low 1.05 | locus YDR502C, strain sam2, active compounds read low 0.986 | locus YEL003W, strain gim4, active compounds read low 0.976 | locus YEL037C, strain rad23, active compounds read low 0.998 | locus YEL061C, strain CIN8 (second series), active compounds read low 0.97 | locus YEL061C, strain CIN8, active compounds read low 0.997 | locus YER002W, strain NOP16, active compounds read low 0.974 | locus YER015W, strain faa2, active compounds read low 0.996 | locus YER016W, strain bim1, active compounds read low 1 | locus YER110C, active compounds read low 0.985 | locus YER111C, strain swi4, active compounds read low 0.998 | locus YER155C, strain BEM2 (second series), active compounds read low 0.985 | locus YER155C, strain BEM2, active compounds read low 0.996 | locus YER167W, strain BCK2, active compounds read low 0.988 | locus YFR010W, strain ubp6, active compounds read low 1.01 | locus YGL078C, strain dbp3, active compounds read low 1 | locus YGL086W, strain mad1, active compounds read low 0.974 | locus YGL167C, strain pmr1, active compounds read low 0.984 | locus YGL173C, strain kem1, active compounds read low 1.01 | locus YGL227W, strain vid30, active compounds read low 0.956 | locus YGL240W, strain doc1, active compounds read low 1.02 | locus YGL248W, strain PDE1, active compounds read low 0.963 | locus YGL253W, strain hxk2, active compounds read low 0.982 | locus YGR078C, strain PAC10, active compounds read low 1.02 and 0.994 | locus YGR135W, strain pre9, active compounds read low 0.981 | locus YGR229C, strain SMI1, active compounds read low 0.983 | locus YGR252W, strain gcn5, active compounds read low 0.956 | locus YHR013C, strain ard1, active compounds read low 0.974 | locus YHR027C, strain rpn1, active compounds read low 0.966 | locus YHR030C, strain SLT2, active compounds read low 0.987 and 1.04 | locus YHR079C, strain IRE1 (second series), active compounds read low 0.99 | locus YHR079C, strain IRE1, active compounds read low 1.06 | locus YHR094C, strain hxt1, active compounds read low 0.991 | locus YHR129C, strain ARP1, active compounds read low 0.991 | locus YHR142W, strain chs7, active compounds read low 0.956 | locus YHR200W, strain rpn10, active compounds read low 0.987 | locus YIL066C, strain RNR3, active compounds read low 0.971 | locus YIL073C, strain SPO22, active compounds read low 0.989 | locus YIL125W, strain kgd1, active compounds read low 0.992 | locus YIR030C, strain dcg1, active compounds read low 0.991 | locus YJL092W, strain hpr5, active compounds read low 0.978 | locus YJL095W, strain BCK1 (second series), active compounds read low 0.964 | locus YJL095W, strain BCK1, active compounds read low 0.981 and 1.03 | locus YJL115W, strain asf1, active compounds read low 0.926 | locus YJL129C, strain trk1, active compounds read low 0.971 | locus YJL134W, strain LCB3, active compounds read low 0.992 | locus YJL154C, strain vps35, active compounds read low 0.97 | locus YJL164C, strain tpk1, active compounds read low 0.998 | locus YJL166W, strain qcr8, active compounds read low 0.975 | locus YJL168C, strain set2, active compounds read low 0.991 | locus YJL187C, strain SWE1 (second series), active compounds read low 0.983 | locus YJL187C, strain SWE1, active compounds read low 0.99 | locus YJR043C, strain POL32, active compounds read low 1.01 | locus YJR066W, strain TOR1, active compounds read low 0.931
